DT40 TDP1 no CPT: qHTS for Inhibitors of human tyrosyl-DNA phosphodiesterase 1 (TDP1): qHTS in cells in absence of CPT; Potency, µM (highest dose often 46.2 µM), hits mostly inhibitors; AID 686978, 2013; DT40 Tdp1-/- hTDP1 cells, no CPT, ATP luminescence, 48 h; 15% of 420,000 active; also: nearly all actives have a fitted effect of over 55% in size
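Readout: luminescence from CellTiter-Glo after 30 min in the dark at RT. Cells: DT40 Tdp1-/- with stable hTDP1, 400/well. Exposure: compounds alone, ≥48 hr, 37 °C.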
ALOX12 inh: inhibitors of human 12S-lipoxygenase ALOX12. Potency, µM (top dose mostly 108 µM), hits mostly inhibitors. purified 12hLO, xylenol orange hydroperoxide absorbance. P18054. 1.1% of 580,000 active. AID 1671190
Target sequence (P18054 whole entry, looked up): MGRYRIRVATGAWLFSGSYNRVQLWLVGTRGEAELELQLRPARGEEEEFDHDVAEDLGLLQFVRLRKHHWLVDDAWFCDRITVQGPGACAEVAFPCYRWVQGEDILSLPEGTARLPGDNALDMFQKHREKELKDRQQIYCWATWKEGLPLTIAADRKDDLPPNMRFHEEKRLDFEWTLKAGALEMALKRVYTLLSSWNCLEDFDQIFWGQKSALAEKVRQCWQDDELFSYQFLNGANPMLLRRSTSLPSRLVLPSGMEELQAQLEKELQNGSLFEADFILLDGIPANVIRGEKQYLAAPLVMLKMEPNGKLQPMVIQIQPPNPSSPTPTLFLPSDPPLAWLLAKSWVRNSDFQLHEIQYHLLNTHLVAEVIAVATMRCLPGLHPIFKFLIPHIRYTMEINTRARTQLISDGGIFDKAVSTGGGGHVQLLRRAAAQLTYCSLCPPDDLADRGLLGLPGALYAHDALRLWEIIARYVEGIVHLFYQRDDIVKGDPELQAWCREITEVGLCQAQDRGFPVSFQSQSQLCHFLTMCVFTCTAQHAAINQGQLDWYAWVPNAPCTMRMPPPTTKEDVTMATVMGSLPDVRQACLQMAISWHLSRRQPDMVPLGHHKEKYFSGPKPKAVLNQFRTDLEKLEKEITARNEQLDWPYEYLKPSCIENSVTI
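Hydroperoxide product was detected by ferrous iron/xylenol orange as the 573 to 405 nm absorbance ratio. Arachidonic acid at 40 uM (final) was turned over for 30 min at room temperature by 150 nM human 12hLO, pH 7.0 Hepes buffer, after 15 min compound preincubation.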
ELG1 DNA repair: blocks ELG1-dependent DNA repair in HEK293T cells. HEK293T ELG1-luciferase reporter, luminescence, 16 h; DNA damage induced by 5-fluorouridine. Potency, µM (highest dose often 46.1 µM), usual class: inhibitors. 2.3% of 330,000 active; also: nearly all actives have a fitted effect of over 55% in size
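Luminescence from the luciferase reporter, measured 30 min after ONE-Glo reagent at room temperature, was the read-out. Beforehand, 2,000 cells per well were exposed for 16 hr at 37 °C to 5-fluorouridine together with compound or vehicle.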
RORg inh: inhibitors of mouse ROR gamma transcriptional activity; Drosophila S2 Gal4-RORgamma UAS-luciferase reporter, 20 h; 5.4% of 310,000 active; AID 2551; Potency, µM (titrated, usually from 53.6 µM), usual class: inhibitors; also: nearly all actives have a fitted effect of over 60% in size
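In this cell-based reporter format, copper sulfate (700 uM final) drives Gal4–ROR gamma fusion expression from a metallothionein promoter in Drosophila Schneider cells; compounds preincubated 1 hr, reporter read after 20 hr at ambient temperature.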
Gal4-VP16 FLuc: counter-screen for ROR gamma inhibitors: Gal4-VP16 reporter; Drosophila S2 Gal4-VP16 UAS-luciferase, luminescence, 20 h; Potency, µM (titrated, usually from 53.6 µM), most hits filed as inhibitors; 3.5% of 310,000 active;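 also: Gal4-VP16 expression switched on by copper sulfate through the metallothionein promoter; nearly all actives have a fitted effect of over 50% in size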
TDP1 cell CPT: growth inhibition of DT40 Tdp1-/-;hTDP1 cells with camptothecin (screen for TDP1 inhibitors) | 12% of 420,000 active | Potency, µM (titrated, usually from 46.2 µM), usual class: inhibitors | chicken DT40 Tdp1-/-;hTDP1 cells + 20 nM CPT, ATP luminescence, 48 h; also: nearly all actives have a fitted effect of over 55% in size
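Chicken DT40 Tdp1-/- cells complemented with human TDP1, 400 cells/well, exposed to compounds plus 20 nM camptothecin for at least 48 h at 37 C; viability read as ATP content by CellTiter-Glo luminescence.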
Hits are given with their value; - = inactive; ? = inconclusive; . = no result shown; [ ] = another dose, or the depositor's remark. In the library only some 15% were active in any assay of this set; here they are far more common. Calls follow the shape of the dose curve; as a rule, active = well fitted curve in the direction sought with a large enough effect; inconclusive = small, poorly fitted or top-dose-only effect, or another doubt; inactive = no such curve, though single readings can be large; an effect the other way counts as inactive or inconclusive.

SMILES	DT40 TDP1 no CPT	ALOX12 inh	ELG1 DNA repair	RORg inh	Gal4-VP16 FLuc	TDP1 cell CPT
CCCCn1c(=O)[nH]c(=O)c2c1nc(COC(=O)c1ccccc1)n2CCC(C)C	.	-	.	.	.	.
Cc1cccc(C=Nc2ccc3c4c(cccc24)CC3)c1O	-	-	?	-	-	-
CCOCCCNC(=S)N1CCCN(c2nc3cc(C)ccc3cc2C#N)CC1	-	-	?	?	-[10 µM]	-
CC(C(=O)N(C)C1CCCCC1)N(C)CC(=O)Nc1ccc(Cl)cc1 (stereo not given)	.	-	.	.	.	.
Cc1ccc(OCC(O)CN2CCc3ccccc3C2)c(C)c1 (stereo not given)	?	-	-	-	-	26µM
O=C(COc1ccc(/C=N/NS(=O)(=O)c2ccccc2)cc1)Nc1cccc(Cl)c1	21µM	-	-	?	-	?
Cc1ccc(CNC(=O)C2CCN(c3nc4ccc(C)cc4[nH]3)CC2)cc1	?	-	.	.	.	?
COC(=O)c1c(C(=O)OC)c(-c2ccc(Cl)cc2)n2c1CS(=O)(=O)C2	21µM	-	-	-	-	21µM
Nc1nc2ccccc2n1/N=C/c1ccc(Br)cc1	16µM	-	?	-	-	?
CC1(c2ccc(Cl)cc2)CC(C)(C)N(C(=O)c2cccc(F)c2)c2ccccc21 (stereo not given)	18µM	?	.	.	.	?
O=C(Cc1ccccc1)Nc1c(C(=O)N2CCN(c3ccc(F)cc3)CC2)oc2ccccc12	25.9µM	-	.	.	.	16.4µM
S=c1[nH]nc(COc2ccccc2)n1/N=C/c1ccccc1Cl	-	?	-	6.3µM	13µM	-
CCOC(=O)c1cccc(NC(=O)C2CCCN(S(=O)(=O)c3ccc4c(c3)oc(=O)n4C)C2)c1 (stereo not given)	?	-	.	.	.	?
O=C(NCc1ccccc1)c1cc(C2CCCCN2C(=O)c2ccccc2)on1 (stereo not given)	13µM	-	.	.	.	18µM
CN1C[C@@H](NC(=O)c2ccc(F)cc2)C[C@H]1c1nc(-c2ccc(OC(F)(F)F)cc2)no1	.	-	.	.	.	.
O=C(NC1CCS(=O)(=O)C1)c1cc2sccc2n1Cc1ccc(Cl)cc1 (stereo not given)	.	-	.	.	.	.
CC[n+]1c(/C=C/Nc2ccccc2)oc2ccccc21	15µM	?	-	-	-	15µM
CNC[C@@H](CC1CCCCC1)NC[C@H](CC(C)C)NCCc1cccc(C(F)(F)F)c1	5.17µM	-	?	11.2µM	?	5.17µM
CC(C)C[C@@H](NC(=O)OC(C)(C)C)C(=O)O	.	-	.	.	.	.
O=C(N/N=C/c1ccc2c(c1)OCO2)c1ccc2c(c1)OCCO2	?	-	?	-	?	16.4µM
O=C(NC1CCN(C(=O)N2CC3CC(C2)[C@H]2CCCC(=O)N2C3)CC1)c1ccoc1 (stereo not given in full)	.	-	.	.	.	.
CSc1nccc(-c2nn(-c3ccc(C)cc3)ccc2=O)n1	5.8µM	-	?	-	-	7.3µM
O=c1[nH]c2ccc(-c3csc(NC4CCCC4)n3)cc2o1	.	6.3µM	.	.	.	.
COc1cccc2c3c(c(C)nc12)CCN3c1ccccc1	15µM	-	-	-	-	?
CCN1C(=O)C(Cc2nc3ccccc3c(=O)n2-c2ccccc2)c2cc(Br)ccc21 (stereo not given)	5.8µM	?	.	.	.	5.8µM
SMILES	DT40 TDP1 no CPT	ALOX12 inh	ELG1 DNA repair	RORg inh	Gal4-VP16 FLuc	TDP1 cell CPT
Fc1ccc(OCc2nnc([C@H]3CCN(Cc4cccnc4)C3)o2)cc1	.	-	.	.	.	.
O=C(Cn1nc(Cc2ccncc2)c2ccccc2c1=O)Nc1ccc(Oc2ccccc2)cc1	.	-	.	.	.	.
Cc1ccc(C(=O)N/N=C/C(C)c2ccccc2)c(C)c1 (stereo not given)	.	-	.	.	.	.
COc1ccc(CCc2nc3nccc(-c4ccc(OC)cc4F)n3n2)cc1	.	-	.	.	.	.
Cn1c(=O)oc2cc(S(=O)(=O)N3CCC(C(=O)N4CCN(c5cccc(Cl)c5)CC4)CC3)ccc21	1.46µM	-	.	.	.	4.11µM
N#Cc1cccc(CN2C[C@@H](CO)[C@H](c3ccccn3)C2)c1	.	-	.	.	.	.
O=C(CSc1nc(-c2ccco2)cc(C(F)(F)F)n1)Nc1ccc2c(c1)OCO2	?	-	?	-	-	?
CCCC1=NCCn2cccc21	-	-	-	-	-	-
CCN(CC)S(=O)(=O)c1ccc(N2CCCC2)c(NC(=O)Cc2ccc(OC)cc2)c1	21µM	?	-	-	-	?
CN(Cc1ccccc1)C(=O)COc1ncnc2ccccc12	.	-	.	.	.	.
COCCCNC(=S)Nc1ccc2c(c1)OCCO2	-	-	?	-	-	-
COCCNC(=O)CN1CCN(c2cc(-c3nc4ccccc4s3)c3ccccc3n2)CC1	.	-	.	.	.	.
CCOc1cc(S(=O)(=O)NCc2ccc(OC)cc2)c(OCC)cc1-n1cnnn1	2.1µM	-	-	-	-	4.1µM

Compound activity from PubChem.
